{"source": "PubChem BioAssay (EPA / NIEHS)", "note": "Active and inactive are the calls of the source. The calls were made as follows: active = hit-call score of the fitted dose curve at least 0.9, where 1 is the maximum; inconclusive = response in the unintended direction; inactive = score below 0.9.", "data": [{"target": "Estrogen receptor (Homo sapiens) (UniProt P03372)", "sequence (P03372 whole entry, looked up)": "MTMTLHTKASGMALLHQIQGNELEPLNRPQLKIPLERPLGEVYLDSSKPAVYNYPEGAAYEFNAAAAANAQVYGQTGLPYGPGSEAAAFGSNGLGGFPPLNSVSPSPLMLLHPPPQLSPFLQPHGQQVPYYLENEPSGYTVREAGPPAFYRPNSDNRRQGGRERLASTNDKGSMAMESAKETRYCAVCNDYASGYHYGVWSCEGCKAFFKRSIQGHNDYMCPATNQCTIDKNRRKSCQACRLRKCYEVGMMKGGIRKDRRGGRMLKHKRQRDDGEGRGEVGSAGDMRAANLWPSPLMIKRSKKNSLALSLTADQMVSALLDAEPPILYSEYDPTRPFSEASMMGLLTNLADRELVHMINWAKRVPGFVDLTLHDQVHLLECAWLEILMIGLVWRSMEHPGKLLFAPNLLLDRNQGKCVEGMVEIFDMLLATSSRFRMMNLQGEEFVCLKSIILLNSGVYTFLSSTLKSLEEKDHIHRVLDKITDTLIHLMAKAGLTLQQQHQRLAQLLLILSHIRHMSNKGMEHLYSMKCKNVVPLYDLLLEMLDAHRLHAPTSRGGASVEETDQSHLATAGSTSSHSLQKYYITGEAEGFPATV", "assay": "OT_ER_ERaERa_1440: Odyssey Thera (OT) 24-hour HEK293T Protein-Complementation Assay for Estrogen Receptor-alpha/-alpha Homodimer (AID 2283349);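 also: hits raise fluorescence above DMSO for agonists and antagonists alike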", "description": "OT_ER_ERaERa_1440 is a cell-based assay that uses HEK293T, a human kidney cell line, with measurements taken at 24 hours after chemical dosing in a 384-well plate.OT_ER_ERaERa_1440 is one of one assay component(s) measured or calculated from the OT_ER_ERaERa_1440 assay. It is designed to make measurements of protein fragment complementation, a form of binding reporter, as detected with fluorescence intensity signals by Protein-fragment Complementation technology.Data from the assay component OT_ER_ERaERa_1440 was analyzed into 1 assay endpoint. This assay endpoint, OT_ER_ERaERa_1440, was analyzed in the positive analysis fitting direction relative to DMSO as the negative control and baseline of activity. Using a type of binding reporter, measures of receptor for gain-of-signal activity can be used to understand the binding at the pathway-level as they relate to the gene ESR1. Furthermore, this assay endpoint can be referred to as a primary readout, because the performed assay has only produced 1 assay endpoint. To generalize the intended target to other relatable targets, this assay endpoint is annotated to the nuclear receptor intended target family, where the subfamily is steroidal.\nProtein-fragment complementation assay, or PCA, is a method for the identification and quantification of protein-protein interactions. In the PCA, the proteins of interest (\"bait\" and \"prey\") are each covalently linked to fragments of a third protein (e.g. DHFR, which acts as a \"reporter\"). Interaction between the bait and the prey proteins brings the fragments of the reporter protein in close proximity to allow them to form a functional reporter protein whose activity can be measured. The OT ER alpha / ER alpha assay is a homodimer PCA of the ligand binding domain (amino acids 310-547) of human ER alpha stably expressed in HEK293T cells. […] Fluorescent signal in the basal state of the assay is very low and is primarily punctuate and cytoplasmic. Modulation of this assay is quantified as an increase in mean fluorescence intensity in the nucleus (for agonists) or in the nucleus and cytoplasm (antagonists) relative to vehicle controls, and can be quantified on a high content imaging device or a laser scanning cytometer. The latter instrument is favored for this assay because of the rapid mode of data acquisition, the ability to acquire data from the entire cell population in a well (as opposed to a fraction of the well on the high content devices) and the larger dynamic range typically achieved with this instrument. To assess sensitivity of the ER alpha/ER alpha LBD assay to ligand, cells were treated with the ER agonist 17 beta-estradiol (E2) in 10-point concentration- response format for 24 hours and monitored response on a laser scanning plate cytometer (Acumen eX3; TTP Lab Tech).", "values": [{"compound": "Cc1cccc([N+](=O)[O-])c1C", "outcome": "inactive"}, {"compound": "Cc1ccc2ncccc2c1", "outcome": "inactive"}, {"compound": "CCCCCCCC=O", "outcome": "inactive"}, {"compound": "O=[N+]([O-])C(CO)(CO)CO", "outcome": "inactive"}, {"compound": "CN[C@H]1CC[C@@H](c2ccc(Cl)c(Cl)c2)c2ccc(S(N)(=O)=O)cc21", "outcome": "inactive"}, {"compound": "Cc1oc(-c2ccccc2)nc1CCOc1cccc2c1ccn2CCC(=O)O", "outcome": "inactive"}, {"compound": "Cc1ccc(C)c(O)c1C", "outcome": "inactive"}, {"compound": "Cc1c(C(=O)O)c(O)cc2c1C(=O)c1c(O)c([C@@H]3O[C@H](CO)[C@@H](O)[C@H](O)[C@H]3O)c(O)c(O)c1C2=O", "outcome": "inactive"}, {"compound": "CC(=O)C(C)=CC1C(C)=CCCC1(C)C", "note": "(stereo not given)", "outcome": "inactive"}, {"compound": "Cc1ccc(C)c(C)c1", "outcome": "inactive"}, {"compound": "O=C(OCCCCCOC(=O)c1ccccc1)c1ccccc1", "outcome": "inactive"}, {"compound": "CC1=C(/C=C/C(C)=C/C=C/C(C)=C/CO)C(C)(C)CCC1", "outcome": "inactive"}, {"compound": "Cc1ccc(C(C)C)c(O)c1", "outcome": "inactive"}, {"compound": "Oc1ccc2ccccc2c1N=Nc1ccccc1", "outcome": "inactive"}, {"compound": "COCCOCCOC", "outcome": "inactive"}, {"compound": "Cc1ccc(Cl)cc1", "outcome": "inactive"}, {"compound": "Clc1cc(Cl)c(Cl)cc1Cl", "outcome": "inactive"}, {"compound": "c1cc(-c2ccncc2)ccn1", "outcome": "inactive"}, {"compound": "CC1(C)NC(=O)NC1=O", "outcome": "inactive"}, {"compound": "COc1ccc(C)cc1N", "outcome": "inactive"}, {"compound": "NC(=O)Cn1c(=O)cc(CCN2CCN(c3nccc4sccc34)CC2)c2ccc(F)cc21", "outcome": "inactive"}, {"compound": "FC(F)(F)C(F)(F)C(F)(F)C(F)(F)C(F)(F)C(F)(F)CCI", "outcome": "inactive"}, {"compound": "CCc1c(C(=O)NN2CCCCC2)nn(-c2ccc(Cl)cc2Cl)c1-c1ccc(Br)cc1", "outcome": "inactive"}, {"compound": "O=C(O)CCCCC(=O)O", "outcome": "inactive"}, {"compound": "CC(C)c1ccc(C(=O)N=C(N)N)cc1S(C)(=O)=O", "outcome": "inactive"}, {"compound": "CCCCCCOCCO", "outcome": "inactive"}, {"compound": "Nc1nc(N)c2nc(CNc3ccc(C(=O)N[C@@H](CCC(=O)O)C(=O)O)cc3)cnc2n1", "outcome": "inactive"}, {"compound": "CC(=O)OCCOCCOCCOC(C)=O", "outcome": "inactive"}, {"compound": "Nc1ccccc1N", "outcome": "inactive"}, {"compound": "CC(C)(C)c1cc(O)c(C(C)(C)C)cc1O", "outcome": "inactive"}, {"compound": "C[C@]12C=CC(=O)C=C1CC[C@@H]1[C@@H]2C(=O)C[C@@]2(C)[C@H]1CC[C@]2(O)C(=O)CO", "outcome": "inactive"}, {"compound": "NS(=O)(=O)c1cc2c(cc1Cl)NCNS2(=O)=O", "outcome": "inactive"}, {"compound": "NCCO", "outcome": "inactive"}, {"compound": "COc1cc(S(=O)(=O)O)c(C)cc1N=Nc1c(O)ccc2cc(S(=O)(=O)O)ccc12", "outcome": "inactive"}, {"compound": "Cc1ccccc1Cl", "outcome": "inactive"}, {"compound": "O=C(O)Cc1ccccc1Nc1c(Cl)cccc1Cl", "outcome": "inactive"}, {"compound": "Cc1cc(NC(=O)C(=O)O)cc(C)c1Oc1ccc(O)c2c1CCC2", "outcome": "inactive"}, {"compound": "CCCCCCC(=O)OCC", "outcome": "inactive"}, {"compound": "CC(=O)Oc1ccccc1C(=O)O", "outcome": "inactive"}, {"compound": "Oc1ccc2c(c1)OC[C@@H](N1CCC(O)(c3ccc(F)cc3)CC1)[C@H]2O", "outcome": "inactive"}]}]}
